Source: PubChem BioAssay AID1159580 (chemical genetic matrix, 2015)
Screen size: about 5,500 compounds; about 2,000 (36%) were called active. Roughly 18% stayed inconclusive and do not appear here. Rule as the data show it: active = normalized growth mostly below about 0.91 (no sharp cut-off); inconclusive = no clear call, values can overlap the other calls; inactive = mostly above about 0.92. The list shows a part of the results.

Experiment: chemical genetic growth profiling, strain panel (AID 1159580);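 also: tested at 20 µM; growth read once vehicle control cultures reached saturation at 30 °C; 1 = growth at the plate median or of vehicle wells; lower values mean less growth of the strain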
Settings: S. cerevisiae deletion strains, growth OD
[1] = locus YAL040C, strain CLN3, active compounds read low
[2] = locus YCL061C, strain MRC1 (second series), active compounds read low
[3] = locus YDR363W, strain ESC2, active compounds read low
[4] = locus YER002W, strain NOP16, active compounds read low
[5] = locus YGR229C, strain SMI1, active compounds read low
[6] = locus YNL153C, strain GIM3, active compounds read low
[7] = locus YNL175C, strain NOP13, active compounds read low
[8] = locus YNL197C, strain WHI3, active compounds read low
[9] = locus YNL224C, strain SQS1, active compounds read low
[10] = locus YOR083W, strain WHI5 (second series), active compounds read low
[11] = locus YPL241C, strain CIN2, active compounds read low

Measured: normalized growth

CCc1c(C(=O)OC)ncc2[nH]c3cc(OC)c(OC)cc3c12
inactive: [1] 0.994 | [2] 0.994 | locus YDR150W, strain NUM1, active compounds read low 0.995 | [3] 1 | [4] 0.99 | [5] 1.05 | locus YJR075W, strain HOC1, active compounds read low 0.99 | locus YMR307W, strain GAS1, active compounds read low 1.01 | [6] 0.984 | [7] 0.998 | [8] 0.992 | [9] 1.02 | [10] 1 | [11] 0.999

NC(=O)CNCCC(c1ccccc1)c1ccccc1
inactive: [1] 0.962 | [2] 0.987 | [3] 0.965 | [4] 0.969 | locus YGR078C, strain PAC10, active compounds read low 0.993 | [5] 0.895 | [6] 1.04 | [7] 0.993 | [8] 1.01 | [9] 0.991 | [10] 1.03 | [11] 0.984

CNCC[C@@H](Oc1ccccc1)c1ccccc1
inactive: locus YAL021C, strain ccr4, active compounds read low 0.976 | locus YAL026C, strain drs2, active compounds read low 0.961 | locus YAL030W, strain snc1, active compounds read low 0.947 | locus YBL061C, strain skt5, active compounds read low 0.98 | locus YBR009C, strain hhf1, active compounds read low 0.974 | locus YBR023C, strain chs3, active compounds read low 0.979 | locus YBR171W, strain sec66, active compounds read low 0.979 | locus YBR231C, strain swc5, active compounds read low 0.984 | locus YBR279W, strain paf1, active compounds read low 0.982 | locus YCL011C, strain gbp2, active compounds read low 0.975 | locus YCL016C, strain dcc1, active compounds read low 0.979 | locus YCL061C, strain MRC1, active compounds read low 0.982 | locus YCL069W, strain vba3, active compounds read low 0.978 | locus YCR088W, strain abp1, active compounds read low 0.983 | locus YDL005C, strain med2, active compounds read low 0.983 | locus YDL040C, strain nat1, active compounds read low 0.988 | locus YDR001C, strain nth1, active compounds read low 0.974 | locus YDR069C, strain doa4, active compounds read low 0.965 | locus YDR137W, strain rgp1, active compounds read low 1.02 | locus YDR159W, strain sac3, active compounds read low 0.944 | locus YDR195W, strain ref2 0.972 | locus YDR297W, strain sur2, active compounds read low 0.98 | locus YDR334W, strain swr1, active compounds read low 0.951 | locus YDR335W, strain msn5, active compounds read low 0.965 | locus YDR392W, strain spt3, active compounds read low 0.975 | locus YEL003W, strain gim4, active compounds read low 0.973 | locus YEL037C, strain rad23, active compounds read low 0.988 | locus YEL061C, strain CIN8 (second series), active compounds read low 0.988 | locus YER015W, strain faa2, active compounds read low 0.961 | locus YER016W, strain bim1, active compounds read low 0.978 | locus YER111C, strain swi4, active compounds read low 0.981 | locus YER155C, strain BEM2 (second series), active compounds read low 0.978 | locus YFR010W, strain ubp6, active compounds read low 0.964 | locus YGL167C, strain pmr1, active compounds read low 0.977 | locus YGL173C, strain kem1, active compounds read low 0.954 | locus YGL227W, strain vid30, active compounds read low 0.97 | locus YGL240W, strain doc1, active compounds read low 0.96 | locus YGL253W, strain hxk2, active compounds read low 0.984 | locus YHR013C, strain ard1, active compounds read low 0.973 | locus YHR027C, strain rpn1, active compounds read low 0.946 | locus YHR030C, strain SLT2, active compounds read low 1.01 | locus YHR079C, strain IRE1, active compounds read low 0.995 | locus YHR142W, strain chs7, active compounds read low 0.973 | locus YJL092W, strain hpr5, active compounds read low 0.984 | locus YJL095W, strain BCK1 (second series), active compounds read low 0.971 | locus YJL095W, strain BCK1, active compounds read low 0.996 | locus YJL115W, strain asf1, active compounds read low 0.957 | locus YJL129C, strain trk1, active compounds read low 0.99 | locus YJL154C, strain vps35, active compounds read low 0.97 | locus YJL164C, strain tpk1, active compounds read low 0.987 | locus YJL166W, strain qcr8, active compounds read low 0.976 | locus YJL187C, strain SWE1, active compounds read low 0.98 | locus YJR066W, strain TOR1, active compounds read low 0.946 | locus YKL160W, strain elf1, active compounds read low 0.989 | locus YKR026C, strain gcn3, active compounds read low 0.977 | locus YKR091W, strain srl3, active compounds read low 0.988 | locus YLL001W, strain dnm1, active compounds read low 0.988 | locus YLL026W, active compounds read low 0.97 | locus YLL041C, strain sdh2, active compounds read low 0.968 | locus YLR027C, strain aat2, active compounds read low 0.962 | locus YLR113W, strain HOG1, active compounds read low 0.965 | locus YLR221C, strain rsa3, active compounds read low 0.976 | locus YLR258W, strain gsy2, active compounds read low 0.981 | locus YLR262C, strain YPT6 (second series), active compounds read low 0.982 | locus YLR320W, strain mms22, active compounds read low 0.989 | locus YLR342W, strain FKS1, active compounds read low 0.976 | locus YLR357W, strain rsc2, active compounds read low 1.01 | locus YLR370C, strain arc18, active compounds read low 0.981 | locus YLR384C, strain iki3, active compounds read low 0.972 | locus YML120C, strain ndi1, active compounds read low 0.983 | locus YMR058W, strain fet3, active compounds read low 0.981 | locus YMR125W, strain sto1, active compounds read low 0.979 | locus YMR129W, active compounds read low 0.991 | locus YMR205C, strain PFK2, active compounds read low 0.958 | locus YMR231W, strain pep5, active compounds read low 0.984 | locus YNL071W, strain lat1, active compounds read low 0.993 | locus YNL183C, strain NPR1, active compounds read low 0.958 | locus YNL209W, strain ssb2, active compounds read low 0.948 | locus YNL248C, strain rpa49, active compounds read low 0.974 | locus YNL322C, strain KRE1 (second series), active compounds read low 0.978 | locus YNR049C, strain mso1, active compounds read low 0.969 | locus YOR001W, strain rrp6, active compounds read low 0.972 | locus YOR070C, strain gyp1, active compounds read low 0.989 | locus YOR080W, strain dia2, active compounds read low 0.973 | locus YOR083W, strain WHI5, active compounds read low 0.981 | locus YOR106W, strain vam3, active compounds read low 0.972 | locus YOR231W, strain MKK1, active compounds read low 1.01 | locus YOR265W, strain rbl2, active compounds read low 0.98 | locus YOR270C, strain vph1, active compounds read low 1.01 | locus YOR290C, strain snf2, active compounds read low 0.974 | locus YPL051W, strain arl3, active compounds read low 0.994 | locus YPL078C, strain atp4, active compounds read low 0.984 | locus YPL106C, strain sse1, active compounds read low 0.924 | locus YPL240C, strain hsp82, active compounds read low 0.976 | locus YPL256C, strain CLN2, active compounds read low 0.992
